Assay [1] in a line: compounds binding Alexa647 anti-His antibody – biochemical, small-molecule microarray, 635 nm fluorescence, artefact control for SMM control protein annotation, primary screen (AID 1128).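 Further: score merges feature fluorescence with signal-to-noise for each printed compound spot.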 The note with it: higher = more signal.
The subject of assay [2] is Human papillomavirus type 1a E7 protein (residues 1-88). The experiment in a line: HPV1a E7 small-molecule binders, primary screen, biochemical, small-molecule microarray, residues 1-88, 635 nm (AID 1129). The note with it: small-molecule microarray binding, fluorescence 635 nm; higher = more signal.
Assay [3] concerns the target Focal adhesion kinase 1 (Homo sapiens) (UniProt Q05397). The experiment in a line: PTK2 protein binding on printed compound slides – biochemical, small-molecule microarray, 635/667 nm fluorescence, BSA, DTT, primary screen (AID 1130).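 Further: composite of spot emission at 667 nm and signal to noise over triplicate slides.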 The settings on record: 635 nm fluorescence, higher = more signal.
For assay [4], the system named is Fibrinogen (Alexa647-labelled). Kind of assay: Alexa647-fibrinogen binding to printed small molecules – biochemical, small-molecule microarray, 635/667 nm fluorescence, artefact control for SMM control-protein annotation, profiling panel (AID 1131).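 Further: z-score merges 667 nm fluorescence with per-spot signal-to-noise over triplicate slides.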 The note with it: fibrinogen-A647 binding fluorescence, higher = more signal.
Assay [5] concerns the target Follistatin (Homo sapiens) (UniProt P19883). Kind of assay: FST protein binding to printed compounds – biochemical, small-molecule microarray, 635/667 nm fluorescence, primary screen (AID 1132). The note with it: 635 nm fluorescence, higher = more signal.
Assay [6] deals with Fibroblast growth factor 2 (Homo sapiens) (UniProt P09038). Kind of assay: basic fibroblast growth factor binding to printed compounds – biochemical, small-molecule microarray, 635/667 nm fluorescence, primary screen (AID 1133). The note with it: FGF2, fluorescence 635/667, higher = more signal.
Assay [7] in a line: JC-1 mitochondrial potential readout, lung cancer cells – cell-based, A549, JC-1 fluorescence, basal, 24 h, 100 nL, profiling panel (AID 1138).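 Further: A549 lung adenocarcinoma cells under basal conditions with no added stimulus; test concentration not given here.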 The note with it: higher = more signal.
The next assay has as its system Lefty1. The experiment in a line: Lefty1 protein binding to printed compounds – biochemical, small-molecule microarray, 635/667 nm fluorescence, primary screen (AID 1139). The settings on record: fluorescence 635/667, higher = more signal.
The test system of assay [8] is wheat germ agglutinin (Triticum aestivum), Alexa647-labelled. The experiment in a line: Alexa647-WGA lectin binding to printed small molecules – biochemical, small-molecule microarray, 635/667 nm fluorescence, artefact control for SMM control-protein annotation, profiling panel (AID 1140).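 Further: score merges 667 nm feature emission with signal to noise over triplicate slides.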 The note with it: WGA-A647 binding, 635 nm fluorescence, higher = more signal.

Assay [9] addresses Luciferin 4-monooxygenase (Photinus pyralis) (UniProt P08659). Kind of assay: inhibition of purified Photinus pyralis luciferase – biochemical, luminescence, purified enzyme, 2006 set, primary screen (AID 1141).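 Further: cell-free assay with purified firefly luciferase at 100 ng per well in PBS; test concentration not given here.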 The note with it: purified firefly luciferase, SteadyGlo luminescence, 30 min; higher = more signal, called active from +8 up or from −8 down.
Assay [10] has as its system Wnt5a (protein binding on small-molecule microarray). Kind of assay: small molecules binding Wnt5a protein – biophysical, small-molecule microarray, 635/667 nm fluorescence, primary screen (AID 1142).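 Further: fluorescence read at 667 nm with signal to noise per printed feature.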 The note with it: 635 nm fluorescence, higher = more signal.
The nature of assay [11]: ATP-based viability of Huh7 replicon cells – cell-based, CellTiter-Glo luminescence, basal, 48 h, cytotoxicity control for HCV replication inhibitor project, primary screen (AID 1143).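 Further: Huh7 hepatoma cells carrying a hepatitis C replication reporter with no stimulus; test concentration not given here.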 The note with it: higher = more signal, called active from +8 up or from −8 down.
Assay [12] can be described thus: Pseudomonas biofilm growth suppression – PAO1 strain, BacTiter-Glo luminescence, LB-PBS, primary screen (AID 1144). The note with it: P. aeruginosa PAO1 biofilm, 12 h, higher = more signal.
The nature of assay [13]: basal CRE-LacZ reporter activity in PC12 – cell-based, unstimulated, primary screen (AID 1145). The note with it: no forskolin, luminescence, 4.5 h, higher = more signal, called active from +8 up or from −8 down.
The nature of assay [14]: forskolin-driven CRE-LacZ activity in PC12 – cell-based, CRE-LacZ reporter, forskolin-stimulated, primary screen (AID 1146).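 Further: PC12 cells with 6xCRE LacZ reporter stimulated by forskolin 10 µM; beta-galactosidase reporter signal reflecting CREB driven transcription.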 The note with it: luminescence, 4.5 h, higher = more signal, called active from +8 up or from −8 down.
In assay [15] the target is Streptavidin (Streptomyces avidinii) (UniProt P22629). The experiment in a line: compounds binding control protein streptavidin – biophysical, small-molecule microarray, 635/667 nm fluorescence, artefact control for SMM compound annotation, primary screen (AID 1147).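 Further: signal reflects streptavidin binding to arrayed compounds as a control protein.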 The settings on record: higher = more signal.
The nature of assay [16]: probe aInhba binding on compound microarray – biochemical, small-molecule microarray, 635/667 nm fluorescence, primary screen (AID 1148).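 Further: score merges 667nm spot fluorescence with signal-to-noise for antibody binding to printed compounds.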 The settings on record: higher = more signal.
The target in assay [17] is Torsin-1A (Homo sapiens) (UniProt O14656). Kind of assay: TOR1A wild-type binding on microarray – cell lysate, small-molecule microarray, lysate, 635/667 nm, primary screen (AID 1149). The note with it: COS7 hTOR1A-WT lysate, 635 nm fluorescence, higher = more signal.
For assay [18] the target is unchanged. Kind of assay: torsin A mutant lysate binding on microarrays – cell lysate, small-molecule microarray, COS7 lysate, 635/667 nm fluorescence, primary screen (AID 1150).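 Further: score pools 667 nm emission and signal to noise measuring lysate protein binding.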 The settings on record: COS7 hTOR1A mutant lysate, 635 nm fluorescence, higher = more signal.
In assay [19] the test system is Sonic hedgehog protein (Shh). Kind of assay: Sonic hedgehog microarray binding compounds – biochemical, small-molecule microarray, 635/667 nm fluorescence, primary screen (AID 1151).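 Further: Shh protein binding to compounds spotted on small-molecule microarray slides; score combines spot fluorescence intensity with signal-to-noise across triplicate slides.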 The settings on record: 635 nm fluorescence, higher = more signal.

SMILES strings stand for the structures. Activity calls are given as the source filed them. Unless noted, how the calls were made is not given here.

Chain of Streptavidin (Streptomyces avidinii) (P22629 whole entry, looked up): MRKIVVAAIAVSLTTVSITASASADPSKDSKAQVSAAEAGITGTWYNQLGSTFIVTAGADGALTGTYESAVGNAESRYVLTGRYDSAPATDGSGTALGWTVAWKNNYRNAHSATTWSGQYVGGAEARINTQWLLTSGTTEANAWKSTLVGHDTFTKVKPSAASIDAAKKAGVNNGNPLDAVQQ
Chain of Luciferin 4-monooxygenase (Photinus pyralis) (P08659 whole entry, looked up): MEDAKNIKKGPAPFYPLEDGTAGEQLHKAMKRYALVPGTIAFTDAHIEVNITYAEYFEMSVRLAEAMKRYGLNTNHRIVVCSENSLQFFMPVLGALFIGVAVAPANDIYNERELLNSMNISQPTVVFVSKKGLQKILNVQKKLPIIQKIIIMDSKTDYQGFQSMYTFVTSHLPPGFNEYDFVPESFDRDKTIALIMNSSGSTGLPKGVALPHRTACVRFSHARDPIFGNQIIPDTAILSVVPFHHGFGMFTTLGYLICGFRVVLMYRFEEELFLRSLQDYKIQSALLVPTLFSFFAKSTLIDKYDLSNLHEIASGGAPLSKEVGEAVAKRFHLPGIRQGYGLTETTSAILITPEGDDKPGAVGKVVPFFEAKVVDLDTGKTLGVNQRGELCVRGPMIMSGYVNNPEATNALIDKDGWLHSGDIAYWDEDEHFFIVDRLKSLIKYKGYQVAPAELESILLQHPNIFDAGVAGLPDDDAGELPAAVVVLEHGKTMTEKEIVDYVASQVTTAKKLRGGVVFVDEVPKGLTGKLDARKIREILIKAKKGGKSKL
Chain of Fibroblast growth factor 2 (Homo sapiens) (P09038 whole entry, looked up): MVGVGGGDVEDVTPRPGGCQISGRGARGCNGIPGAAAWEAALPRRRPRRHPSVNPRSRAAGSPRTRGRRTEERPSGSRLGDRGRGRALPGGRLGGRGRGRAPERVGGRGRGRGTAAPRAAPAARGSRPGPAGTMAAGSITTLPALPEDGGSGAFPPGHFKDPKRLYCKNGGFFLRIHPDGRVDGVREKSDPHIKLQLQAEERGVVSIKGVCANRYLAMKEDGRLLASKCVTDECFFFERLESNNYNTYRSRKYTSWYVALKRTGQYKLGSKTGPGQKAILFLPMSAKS
Chain of Follistatin (Homo sapiens) (P19883 whole entry, looked up): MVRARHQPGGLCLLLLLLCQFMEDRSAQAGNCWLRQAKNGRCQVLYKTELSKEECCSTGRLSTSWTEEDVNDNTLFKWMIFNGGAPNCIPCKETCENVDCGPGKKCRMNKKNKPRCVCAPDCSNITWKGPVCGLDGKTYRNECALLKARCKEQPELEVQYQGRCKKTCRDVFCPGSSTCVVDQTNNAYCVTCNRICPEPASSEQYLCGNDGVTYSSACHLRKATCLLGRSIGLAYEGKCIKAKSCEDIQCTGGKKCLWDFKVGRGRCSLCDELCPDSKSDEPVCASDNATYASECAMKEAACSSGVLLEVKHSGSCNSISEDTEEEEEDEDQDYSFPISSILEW
Chain of Focal adhesion kinase 1 (Homo sapiens) (Q05397 whole entry, looked up): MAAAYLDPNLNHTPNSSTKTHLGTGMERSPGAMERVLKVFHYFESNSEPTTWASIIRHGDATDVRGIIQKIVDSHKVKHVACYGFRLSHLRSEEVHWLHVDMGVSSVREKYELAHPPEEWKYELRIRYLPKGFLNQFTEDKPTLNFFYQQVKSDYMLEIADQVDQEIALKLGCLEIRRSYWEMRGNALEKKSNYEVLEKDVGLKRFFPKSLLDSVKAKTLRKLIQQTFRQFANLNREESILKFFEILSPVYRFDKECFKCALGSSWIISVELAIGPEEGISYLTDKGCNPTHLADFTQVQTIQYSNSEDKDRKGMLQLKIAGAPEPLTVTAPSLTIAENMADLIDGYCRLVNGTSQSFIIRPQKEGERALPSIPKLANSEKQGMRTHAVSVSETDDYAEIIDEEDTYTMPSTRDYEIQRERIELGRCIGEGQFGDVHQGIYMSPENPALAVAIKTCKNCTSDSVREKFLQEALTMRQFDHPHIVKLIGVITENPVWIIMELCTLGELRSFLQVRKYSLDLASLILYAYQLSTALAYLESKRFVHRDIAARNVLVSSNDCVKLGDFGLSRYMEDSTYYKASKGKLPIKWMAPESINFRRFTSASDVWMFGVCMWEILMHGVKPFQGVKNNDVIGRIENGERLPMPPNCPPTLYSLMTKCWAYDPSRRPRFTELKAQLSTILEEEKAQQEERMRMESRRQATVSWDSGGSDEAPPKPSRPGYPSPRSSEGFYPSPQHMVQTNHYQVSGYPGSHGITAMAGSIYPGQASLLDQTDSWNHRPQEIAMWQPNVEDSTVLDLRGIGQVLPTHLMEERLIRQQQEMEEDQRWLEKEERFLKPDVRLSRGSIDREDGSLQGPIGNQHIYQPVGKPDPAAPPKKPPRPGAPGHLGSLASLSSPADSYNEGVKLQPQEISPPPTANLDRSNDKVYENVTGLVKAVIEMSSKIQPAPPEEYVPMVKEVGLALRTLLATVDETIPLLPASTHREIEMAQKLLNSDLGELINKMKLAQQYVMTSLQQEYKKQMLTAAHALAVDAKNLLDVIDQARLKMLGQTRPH
Chain of Torsin-1A (Homo sapiens) (O14656 whole entry, looked up): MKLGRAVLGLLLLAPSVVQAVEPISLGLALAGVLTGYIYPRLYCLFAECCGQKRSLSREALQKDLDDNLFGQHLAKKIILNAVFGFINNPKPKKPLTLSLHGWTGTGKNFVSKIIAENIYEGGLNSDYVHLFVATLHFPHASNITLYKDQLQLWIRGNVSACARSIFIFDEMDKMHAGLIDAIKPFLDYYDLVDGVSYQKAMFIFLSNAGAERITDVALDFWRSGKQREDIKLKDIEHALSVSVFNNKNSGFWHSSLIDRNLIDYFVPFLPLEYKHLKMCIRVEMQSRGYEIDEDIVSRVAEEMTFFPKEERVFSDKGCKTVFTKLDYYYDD

`C=CCOC(=O)[C@H]1[C@@H]2C(=O)O[C@@H](c3ccccc3)[C@@H](c3ccccc3)N2[C@@H](c2ccc(OCCOC(=O)[C@@H]3C[C@@H]4C(=O)N[C@@H](CCCC[N+](C)(C)C)C(=O)N4[C@@H]3c3ccc(O)cc3)cc2)[C@]12C(=O)Nc1ccccc12`: the composite z-score in assay [1] amounted to 1.46; in assay [2], 1.2; in assay [3] it was 0.877; in assay [4], 0.583; in assay [5], 1.26; in assay [6] it was 1.51. In addition, the composite z-score in the assay with Lefty1 is 1.18; in assay [8], 0.494; in assay [10], 0.444; in assay [15], -0.0862; in assay [16] it was -0.0494; in the assay with Torsin-1A (Homo sapiens) [17] it was 1.67. Besides, the composite z-score with Torsin-1A (Homo sapiens) [18] was found to be 1.23; in assay [19] it was 2.06. In addition, the z-score was -0.849 in assay [7]; -2.95 (inactive) in [9]; -2.47 (inactive) in [11]; -1.19 (inactive) in [12]; -1.07 (inactive) in [13]; -1.48 (inactive) in assay [14].
As for `CCOC(=O)[C@H]1CC=C2CC1C(=O)N1CCC[C@@H]1[C@@H]2O[Si](C)(C)C(C)(C)C` (stereo not given in full), the composite z-score in assay [1] is -0.0289; in [2] it was -0.708; in [3], -0.173; in assay [4], -0.162; in [5], -0.878; in assay [6], -0.206. Besides, the composite z-score is 0.449 with Lefty1; -0.502 in [8]; -0.395 in assay [10]; -1.49 in [15]; -0.238 in assay [16]; -0.55 in the assay with Torsin-1A (Homo sapiens) [17]. Moreover, the composite z-score was -0.83 with Torsin-1A (Homo sapiens) [18] and 0.398 in assay [19]. In addition, the z-score in assay [7] is -0.158; in [9], 0.367 (inactive); in assay [11] it was -6.23 (inactive); in assay [12], -0.451 (inactive); in assay [13], -0.776 (inactive); in assay [14], -0.661 (inactive).
In the case of `CCOC(=O)C=Cc1cc([N+](=O)[O-])ccc1O`, the composite z-score in [1] was -0.59; in assay [2], -0.455; in assay [3], -0.0779; in assay [4], -0.429; in [5], -0.907; in assay [6] it was -0.652. For the same molecule, the composite z-score was -0.83 with Lefty1; -0.0396 in [8]; -0.128 in assay [10]; 0.572 in assay [15]; -0.0523 in [16]; 0.437 with Torsin-1A (Homo sapiens) [17]. In addition, the composite z-score with Torsin-1A (Homo sapiens) [18] is 0.328; in [19] it was -0.117. Moreover, the z-score in assay [7] was -2.31; in assay [9], 1.38 (inactive); in assay [11] it was -4.44 (inactive); in assay [12], -0.283 (inactive); in assay [13] it was 0.173 (inactive); in assay [14], -2.08 (inactive).
For `COc1cc(OC)c(C(O)C2C=CC3C(=O)NC(=O)C3N2Nc2ccc(Cl)cc2Cl)cc1Br` (stereo not given), the composite z-score in assay [1] was determined as 1.29; in [2] it was 1.22; in assay [3], 0.859; in assay [4], 0.786; in assay [5], 0.677; in assay [6] it was 0.518. In addition, the composite z-score in the assay with Lefty1 was 0.0498; in [8], 1.07; in assay [10], 0.153; in assay [15], 1.64; in [16], 0.0111; with Torsin-1A (Homo sapiens) [17], -0.241. In addition, the composite z-score with Torsin-1A (Homo sapiens) [18] is 0.414; in assay [19], -0.366. Also, the z-score is -0.824 in [7]; 0.719 (inactive) in assay [9]; -2.57 (inactive) in assay [11]; -0.835 (inactive) in [12]; 0.433 (inactive) in assay [13]; -0.919 (inactive) in assay [14].

The record behind these values is PubChem BioAssay.
